Compound activity (PubChem BioAssay)
Sampled rows, rich in hits. Any-hit rate of the full collection: about 11%.
PNC inhibitor: perinucleolar compartment assembly inhibition; 140,000 compounds, 3.1% hits; PC3M PTB-GFP, PNC prevalence imaging, 16 h; active compounds read low; activity change (PNC), negative = inhibition, % at 10 µM; AID 2417;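 active means readout at or below -70, meaning at least 70% loss of cells showing the perinucleolar compartment, a nuclear body marking cancer cells; inconclusive means readout between -30 and a set limit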;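 further: plate controls were DMSO wells for no effect and camptothecin positive control wells for full effect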
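Compounds are pinned in duplicate onto adhered PC3M cells stably expressing GFP-tagged PTB and incubated 16 h at 37 C. Cells are then fixed, nuclei stained with Hoechst, and PNC-positive cells counted.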
ALDH1A1 block: ALDH1A1 (human) enzyme inhibition. Potency, µM (highest dose often 75.3 µM), inactives show top-dose activity, negative = inhibition, actives largely listed as inhibitors. P00352. 220,000 compounds, 7.3% hits. Purified ALDH1A1, NADH fluorescence, propionaldehyde substrate; active means well fitted inhibition curve with a large enough effect, not every such curve was filed as active; inconclusive means small, poorly fitted or top-dose-only effect, or another doubt; inactive means no such curve, though single readings can be large or run the other way;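 further: potency means the concentration at half of the fitted maximal effect; plate controls were no enzyme wells and a reference inhibitor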
12-hLO inh: inhibitors of human 12-lipoxygenase (ALOX12); P18054; purified 12-hLO, xylenol orange hydroperoxide absorbance; Potency, µM (titrated, usually from 57.1 µM), for inactives: top-dose activity change, negative = inhibition, usual class: inhibitors; 150,000 compounds, 0.12% hits; further: potency means the concentration at half of the fitted maximal effect; nearly all actives have a fitted effect of over 55% in size
Target sequence (P18054 whole entry, looked up): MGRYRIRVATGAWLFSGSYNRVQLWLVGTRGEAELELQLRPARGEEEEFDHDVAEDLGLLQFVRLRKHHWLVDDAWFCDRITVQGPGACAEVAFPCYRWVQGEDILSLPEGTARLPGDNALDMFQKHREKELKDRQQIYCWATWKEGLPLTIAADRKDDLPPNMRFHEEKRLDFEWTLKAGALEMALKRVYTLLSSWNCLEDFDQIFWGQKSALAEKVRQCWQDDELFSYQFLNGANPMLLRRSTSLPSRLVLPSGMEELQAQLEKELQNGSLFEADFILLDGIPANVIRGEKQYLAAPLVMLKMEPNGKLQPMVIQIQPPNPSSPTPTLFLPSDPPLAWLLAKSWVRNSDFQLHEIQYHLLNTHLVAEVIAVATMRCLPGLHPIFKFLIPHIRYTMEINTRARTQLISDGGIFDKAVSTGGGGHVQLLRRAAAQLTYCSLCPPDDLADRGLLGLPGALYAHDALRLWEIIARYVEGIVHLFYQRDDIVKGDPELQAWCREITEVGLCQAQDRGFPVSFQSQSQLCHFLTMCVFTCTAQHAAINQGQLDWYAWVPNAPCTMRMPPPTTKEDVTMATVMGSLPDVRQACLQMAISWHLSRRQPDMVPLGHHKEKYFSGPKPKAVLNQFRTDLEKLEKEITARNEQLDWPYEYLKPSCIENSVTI
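Purified human 12hLO (150 nM), preincubated 15 min with compound, then 40 uM arachidonic acid for 30 min, room temperature, Hepes pH 7.0 with 0.01% Triton X-100. Hydroperoxide detected by ferrous iron/xylenol orange; 573/405 nm absorbance ratio gives reaction progress.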
HPGD inh: HPGD (human) dehydrogenase inhibition; P15428; 150,000 compounds, 4.3% hits; purified HPGD, NADH fluorescence kinetic, PGE2 substrate; Potency, µM, without a hit: top-dose activity change, negative = inhibition, actives largely listed as inhibitors; AID 894; active means well fitted inhibition curve with a large enough effect, not every such curve was filed as active; inconclusive means small, poorly fitted or top-dose-only effect, or another doubt; inactive means no such curve, though single readings can be large or run the other way; further: potency means the concentration at half of the fitted maximal effect
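20 nM HPGD preincubated 15 min at room temperature with compound in 50 mM Tris-HCl pH 8, 0.01% Tween 20. Started with 1 mM NAD+ and 30 uM prostaglandin E2; NADH fluorescence (360/450 nm) read 5 times over 30-s intervals, last minus first.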
IMPase inh: membrane-permeable compound that blocks inositol monophosphatase; P97697; CHO-M1 cells, IP1 accumulation, HTRF TR-FRET ratio; inhibition (IP1 accumulation), % at 46.1 µM; 120,000 tested, under 10 active; active means well fitted curve in the direction sought with a large enough effect in the signal ratio, not every such curve was filed as active; inconclusive means small, poorly fitted or top-dose-only effect, or a change in a side signal; inactive means no such curve, though single readings can be large or run the other way; the % refers to the signal ratio;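 further: cells stimulated with carbachol in lithium chloride buffer; plate controls were DMSO basal wells for no effect and reference inhibitor wells for full effect; higher means more IMPase inhibition seen as more IP1 and lower FRET ratio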
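CHO-M1 cells (CHO stably expressing M1 receptor), compound up to 46 uM final, stimulated with carbachol (50 uM as added) in buffer with 50mM LiCl, pH 7.4, 30 min at 37C. Cytosolic IP1 read by TR-FRET; AC50 from Hill fits.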
IMPase Li inh: membrane-permeable IMPase blocker, potentiated with lithium | 210,000 compounds, 0.35% hits | AID 1457 | CHO-M1 cells, IP1 TR-FRET (IP-One), carbachol + lithium | Potency, µM (titrated, usually from 59.4 µM), for inactives: at the top dose activity, negative = IMPase inhibition, hits mostly inhibitors;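 further: IP1 builds up when IMPase is blocked and the TR-FRET signal falls; potency means the concentration at half of the fitted maximal effect; plate controls were basal vehicle for no effect and high inhibitor control for full effect; nearly all actives have a fitted effect of over 50% in size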
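Concentration–response in CHO-M1 cells, lithium-potentiated; 30 min at 37C. IP1 detected by competitive TR-FRET after 10 min lysis at RT. Hill-fitted AC50.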
Starred values were filed as active, the others as inactive; ? = inconclusive; / = no result shown; [ ] = another dose, or the depositor's remark. Unless noted, the call rests on the fitted dose curve; in most records, active means well fitted curve in the direction sought with a large enough effect; inconclusive means small, poorly fitted or top-dose-only effect, or another doubt; inactive means no such curve, though single readings can be large; an effect the other way counts as inactive or inconclusive. Unless noted, on the % scale 0 is the no-effect control and ±100 the full control effect.

SMILES | PNC inhibitor | ALDH1A1 block | 12-hLO inh | HPGD inh | IMPase inh | IMPase Li inh
COC(=O)C1=C(C)NC(=S)NC1c1sccc1C (centres undefined) | / | 11µM* | / | / | / | -2%
O=C(NCc1nnc(SCC(=O)N2CCC(Cc3ccccc3)CC2)o1)c1ccccc1F | -27 | 8.9µM* | -3% | -9% | 8 | 9%
CCC(=O)N1CC23C=CC(CC2CC12CCCCC2)O3 (centres undefined) | -124* | 16µM* | -3% | -4% | -13 | -3%[38.3 µM]
COc1cc(C(C)=O)ccc1Oc1ncnc2c1cnn2-c1ccc(F)cc1 | ? | -9% | 2% | 16µM* | 6 | ?
CCCCCCN1C=CC(=C2C(=O)c3ccccc3C2=O)C=C1 | / | 3% | / | / | / | -1%
COCCCn1c(SCC(=O)NC2CCCC2)nnc1-c1ccco1 | -107* | 13µM* | 2% | -14% | -8 | 2%[38.3 µM]
Cc1ccc(Cn2c(=N)c(C#N)cc3c(=O)n4cccc(C)c4nc32)cc1 | / | 4% | / | / | / | 9%
Cc1ccccc1C(=O)Oc1cc(N)n(S(=O)(=O)c2ccccc2)n1 | / | 2% | / | / | / | -3%
COc1ccc(C2=NN(CN3C(=O)C(=O)c4ccccc43)C(c3ccc(C)cc3)C2)cc1 (centres undefined) | 24 | 0.56µM* | -23% | -7% | -4 | 16%[38.3 µM]
CCOc1ncccc1C(=O)OCC(=O)c1ccc(Cl)s1 | -12 | ? | -9% | 20µM* | -6 | 4%[38.3 µM]
O=C(Cn1nnc(-c2ccccc2F)n1)Nc1cccc2ncccc12 | -82* | -2% | -3% | -5% | ? | -31%[38.3 µM]
COCCNc1ncnc2ccc(-c3ccccc3C)cc12 | / | ? | / | / | / | 7%
O=C(Nc1cccc(F)c1)N1CC2(CCN(C(=O)c3cc(C(F)(F)F)cc(C(F)(F)F)c3)CC2)C1 | / | 3% | 1% | -17% | / | -7%
CCc1cc2c(Sc3nc4ccccc4s3)ncnc2s1 | 27 | 20µM* | -8% | 25µM* | -4 | -16%[38.3 µM]
COc1ccc2sc(NC(=O)CC(C)C)nc2c1 | 24 | 25µM* | -15% | -24% | 4 | 28%[38.3 µM]
COc1ccc(C(C)=O)cc1CSc1nc2ccccc2c(=O)n1-c1ccccc1 | ? | ? | 6% | -11% | 4 | ?
C[C@@H](c1ccccc1)N1C(=O)[C@@H]2[C@H]3C(=CC[C@H]2C1=O)C(=O)[C@H]1O[C@H]1[C@H]3O | / | -5%[13.5 µM] | / | / | / | /
O=C(CSc1ccc2c(c1)OCCO2)Nc1ccc2c(c1)OCO2 | -10 | ? | -2% | -13% | 4 | 21%[38.3 µM]
CC(Sc1ccccc1)C(=O)NN=C1CCN(C)CC1 (centres undefined) | / | ? | / | / | / | -2%
CC1(C)[C@@H](OC(=O)CCC(=O)O)CC[C@@]2(C)[C@H]1CC[C@@]1(C)[C@H]2C(=O)C=C2[C@H]3C[C@](C)(C(=O)O)CC[C@]3(C)CC[C@@]21C | / | 9%[20.9 µM] | -1%[25.6 µM] | 1% | -7[20.6 µM] | 16%
CCN1/C(=C/C(=O)c2ccco2)Sc2ccccc21 | -4 | 25µM* | ? | -20% | -1 | -9%[38.3 µM]
O=C(Cc1ccccc1)NCCc1cccc(Cl)c1 | -26 | ? | 5% | 10µM* | -1 | -1%[38.3 µM]
Cc1sc(N)c(C(=O)c2cccc(C(F)(F)F)c2)c1C | / | ? | -17% | -22% | 7 | 21%
[Cl][In]([Cl])[Cl] | / | 8% | -21% | -11% | / | -5%
CC(=O)c1c(OC(=O)c2ccccc2Br)ccc2c(C)cc(=O)oc12 | 9 | -1% | -2% | -8% | / | 12%
SMILES | PNC inhibitor | ALDH1A1 block | 12-hLO inh | HPGD inh | IMPase inh | IMPase Li inh
CCOc1ccccc1NC(=S)Nc1ccc(S(N)(=O)=O)cc1 | / | -7% | / | / | / | 6%
Cc1ccc(NC(=O)c2cc(S(=O)(=O)c3ccccc3)ccc2Cl)cc1 | 21 | 10µM* | -14% | -12% | 5 | 36%[38.3 µM]
Cc1noc(C)c1CSc1nc2ccccc2c(=O)n1-c1ccccc1 | 10 | 4.5µM* | -8% | 4% | 14 | 6%[38.3 µM]
COc1ccccc1C/C(N)=N/OC(=O)c1ccco1 | / | -8% | / | / | / | 2%
COc1cccc([C@@H]2Oc3ccc(OC)cc3C(=O)[C@H]2O)c1 | 46 | 0% | 0% | -7% | / | 11%
COc1ccc2nc(SCC(=O)Nc3ccccc3C)[nH]c2c1 | -16 | ? | -10% | -20% | -1 | -20%[38.3 µM]
COc1ccc(NC(=S)NNC(=O)CNc2ccc(Cl)cc2)cc1 | / | 10µM* | / | / | / | 4%
